Test results from ChEMBL document CHEMBL4513216, “Probing the Open Global Health Chemical Diversity Library for Multistage-Active Starting Points for Next-Generation Antimalarials” (ACS Infect Dis, 2020).
Hit rate of the full screen: of about 69,000 compounds, about 8,600 (12%) showed an effect of 50% or more. The list comes from a sample in which strong results are over-represented; it also holds similar structures and randomly drawn compounds.

What follows are molecules tested on Plasmodium berghei (assay: Screen against P. berghei liver stage (PbLuc), transformed with Luciferase, at 10uM). Details: tested at 10 uM.
Assay type: functional, HepG2
In the case of `COCC1CC2(CCN(C(=O)c3ccc(C)nc3)CC2)CO1` (stereo not given), the INHIBITION is reported as -26.1%. In the case of `COc1ccccc1CC(C)(C)C(=O)NCC(=O)Nc1cccnc1`, the INHIBITION is reported as 56.6%. `O=C(NCc1ccccn1)[C@]12COC[C@H]1CN(Cc1cccnc1)C2` gave an INHIBITION of -17.2%. In the case of `Cc1cc(C(=O)N2CCC[C@]3(C[C@@H](OCC4CC4)CO3)C2)no1`, the INHIBITION is reported as 21.8%. In the case of `O=C(C[C@@H]1COC[C@H]2CN(Cc3ccccc3)C[C@@H]12)N1CCCC1`, the INHIBITION is reported as 41.2%. For `CCn1nc2c(cc1=O)CN(Cc1nc(-c3cccs3)no1)CC2`, the INHIBITION was 60.5%. Work on `CN(C)[C@@H]1CN(C(=O)CCc2ccccc2)[C@@H]2CCCO[C@H]12` yielded an INHIBITION of 8.66%. In the case of `Cn1cccc(NC(=O)NCCOCc2ccccc2)c1=O`, the INHIBITION is reported as 28.5%. For `O=C(NC1CCN(C2CC2)CC1)N1CCN(c2cnccn2)CC1`, the INHIBITION was 37.9%. In the case of `COC(=O)c1ccc2c(-c3ccnc(NCCO)n3)c[nH]c2c1`, the INHIBITION is reported as 10%. `COCCN1CCc2cc(C(=O)N(C)C)c(NCC3CC3)nc2CC1` was tested, and the INHIBITION was -27.9%. For `O=C(c1cc(=O)c(OCc2ccccc2F)co1)N1CCSCC1`, the INHIBITION was 21.5%. `O=C(Cc1cccc(F)c1)N1CCc2ncnc(N3CCCC3)c2CC1` gave an INHIBITION of -13.9%. With `CC(=O)NCCNC(=O)c1cnc(C(C)(C)C)s1` the INHIBITION was 30.6%. `Cc1nc(CN2CCC3(C2)CN(Cc2ccco2)C3)cs1` gave an INHIBITION of 56.6%. `Cc1ncncc1C(=O)N1CCCN(Cc2nccn2C(C)C)CC1` gave an INHIBITION of -49.5%. Molecule `O=C(NCCNCC1CNc2ccnn2C1)c1ccc(F)cc1` (stereo not given) has an INHIBITION of 32.4%. With `Cn1cc(-c2cnc(N3CCOCC3)nc2)cc1C(=O)NCCC#N` the INHIBITION was 47.4%. Work on `CCc1nc(N2CCCC(CO)(CCOC)C2)ncc1C` (stereo not given) yielded an INHIBITION of -1.83%. With `C[C@@H]1CN(Cc2cccc(F)c2)C[C@]12CCN(Cc1cccnc1)C2=O` the INHIBITION was -13.4%. Work on `CC[C@H](C)[C@H](N)C(=O)Nc1nc(-c2cnc(N(C)C)nc2)cs1` yielded an INHIBITION of 21.9%. For `c1ccc(-n2ncc(CN3CCCC3Cn3cccn3)n2)cc1` (stereo not given), the INHIBITION was -0.75%. `CNC(=O)Cc1ccccc1NC(=O)N[C@H]1c2ccccc2C[C@H]1O` showed an INHIBITION of 54.5%. For `COCCO[C@@H]1CCN(C(=O)c2ccc[nH]2)[C@H]1Cc1cnn(C)c1`, the INHIBITION was 33.4%. `Clc1cc(Cl)cc(OCCN2CCC(n3cncn3)CC2)c1` was tested, and the INHIBITION was 62.4%. `Cc1cnn(C2CCCN(C(=O)c3cn4ccccc4n3)C2)c1` (stereo not given) gave an INHIBITION of 22.3%. Work on `CN(C)C(=O)CN1CCC2(CCN(C(=O)N(C)C)CC2)C1=O` yielded an INHIBITION of -19.6%. Work on `CS(=O)(=O)Cc1noc(CN(Cc2ccco2)c2ccccc2)n1` yielded an INHIBITION of 54.4%. `CN1CCNCC(Cc2cnc3ccccc3c2)C1` (stereo not given) was tested, and the INHIBITION was 52.7%. Work on `O=C(C1CCOC1)N1C[C@H]2CN(Cc3ccncc3)C(=O)[C@H]2C1` (stereo not given in full) yielded an INHIBITION of -22.2%. For `c1cnc(N2CCC3(CCN(Cc4cccnc4)CC3)CC2)nc1`, the INHIBITION was 61.4%. For `Cc1cc(Cn2c(=O)c3c(C(F)(F)F)cc(C)nc3n2C)on1`, the INHIBITION was 4.81%. For `Cc1nc(CN(C)C(=O)c2ccc(Cn3cnnn3)cc2)cs1`, the INHIBITION was 16.5%. In the case of `CNC(=O)COC1COC2(CCN(c3ccc(C)nn3)CC2)C1` (stereo not given), the INHIBITION is reported as 54.1%. `CS(=O)(=O)N1CCOCC2(CCN(C(=O)c3ccco3)CC2)C1` was tested, and the INHIBITION was 27.6%. With `COc1nc2ccccc2cc1CN1CCCC(CNC(C)=O)C1` (stereo not given) the INHIBITION was 21.85%. Molecule `Fc1ccc(CN2CCC3(CCCN(c4nncs4)C3)C2)cc1` (stereo not given) has an INHIBITION of -11.6%. For `Cn1ncnc1-c1ccnc(NCc2ccncc2)n1`, the INHIBITION was 14.5%. With `Cc1nc(-c2noc3ccc(C(=O)NCCN4CCOCC4)cc23)cs1` the INHIBITION was 46.7%. For `CC(NCc1ccccn1)c1cc2c(cc1Br)OCCO2` (stereo not given), the INHIBITION was 47.4%. Work on `Cc1nnc2n1CCN(C(=O)c1cn(-c3ccc(F)cc3)nn1)C2` yielded an INHIBITION of -6.39%. With `COc1ccc(C2=NOC(CC#N)C2)cc1` (stereo not given) the INHIBITION was 45.8%. `O=C(O)C1(Cc2ccccc2Cl)CCN(c2ncccc2F)CC1` was tested, and the INHIBITION was 43.5%. Work on `CC(NC(=O)COc1ccccc1Cl)c1nnc2n1CCC2` (stereo not given) yielded an INHIBITION of -40.7%. Molecule `CC(C)Cc1noc(CN2CCN(c3nccs3)CC2)n1` has an INHIBITION of -22.6%. Work on `NC(=O)c1ccc(N2CCCCC2)c(NC(=O)c2cc(F)ccc2F)c1` yielded an INHIBITION of 93.1%. Work on `Clc1cccc(OCCCN2CCOC(Cn3cncn3)C2)c1` (stereo not given) yielded an INHIBITION of 14.1%. Molecule `COCCN1CCC(CNC(=O)C2(c3ccc(F)cc3)CCC2)CC1` has an INHIBITION of 8.64%. `Cc1cc(-c2ccc(=O)n(CCNC(=O)C3CC3)n2)c(C)o1` showed an INHIBITION of -21.2%. Work on `CC1c2ncc(COc3cccnc3)n2CCN1C(=O)C1=CCCCC1` (stereo not given) yielded an INHIBITION of -6.23%. Work on `O=C(c1ncn2c(C3CCN(CC4CC4)CC3)ccnc12)N1CCCC1` yielded an INHIBITION of 12.7%. In the case of `CCc1nc(CN2CCCN(Cc3nnc(C4CC4)o3)CC2)no1`, the INHIBITION is reported as 37.9%. For `CC(NC(=O)c1ccsc1)c1ccc2c(c1)NC(=O)CO2` (stereo not given), the INHIBITION was 29.25%. `CC(=O)NCc1cncc(C2CCCN2C2CCOCC2)n1` (stereo not given) gave an INHIBITION of -4.15%. For `CCc1nc(C2CCCN2Cc2nc3ccccc3o2)no1` (stereo not given), the INHIBITION was 20.2%. `Cc1cnn(CC(=O)N2CCC3(CCC(=O)N(C4CCCC4)C3)CC2)c1` showed an INHIBITION of 39.1%. Molecule `Cc1ccc(C)c(-n2ncc(C(=O)N(C)CCc3ccccn3)c2N)c1` has an INHIBITION of -3.33%. `Cc1ccc(-n2cc(C)cn2)c(NC(=O)NC2(C)CCOC2)c1` (stereo not given) was tested, and the INHIBITION was 56.3%. For `C[C@@H]1CN(c2nc(N)nc3c2CCC3)CC[C@@]1(O)C1CCC1`, the INHIBITION was 83.3%. `CCN(Cc1c(C)nn(CC)c1C)S(=O)(=O)c1cn(C)nc1C` was tested, and the INHIBITION was 8.49%. With `N#Cc1cn[nH]c1NCc1cc(Cl)cc(Cl)c1O` the INHIBITION was 62.2%. `CN1CCN(C2CCN(CCOc3ccc(F)cc3)CC2)C1=O` was tested, and the INHIBITION was 25.6%. `CCc1nc(CN2CCOC(CN(CC)c3cccnn3)C2)cs1` (stereo not given) gave an INHIBITION of 57%. `CCCc1n[nH]c(C2CN(CCCS(=O)(=O)N(C)C)CCO2)n1` (stereo not given) was tested, and the INHIBITION was -21.7%. `CO[C@H]1CN(S(=O)(=O)c2ccccc2F)C[C@@]12CCCO2` gave an INHIBITION of 3.48%.
